Source: PubChem (National Center for Advancing Translational Sciences (NCATS))
HP1b binding inh: HP1-beta chromodomain-methylated histone interaction inhibition; P83916; Potency, µM (titrated, usually from 114 µM), for inactives: at the highest dose activity change, negative = inhibition, most hits filed as inhibitors; AID 540317; 390,000 tested, 0.56% active; AlphaScreen HP1-beta / biotin-H3K9me3 peptide binding; further: nearly all actives have a fitted effect of over 70% in size
Target sequence (P83916 whole entry, looked up): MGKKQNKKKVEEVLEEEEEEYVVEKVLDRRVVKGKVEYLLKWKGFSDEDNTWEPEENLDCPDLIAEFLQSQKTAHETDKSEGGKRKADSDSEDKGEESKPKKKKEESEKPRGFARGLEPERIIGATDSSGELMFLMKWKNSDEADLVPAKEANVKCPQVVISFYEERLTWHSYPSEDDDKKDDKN
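AlphaScreen: HP1-beta (50 nM) preformed 30 min with biotin-H3(1-18)K9me3 peptide (50 nM) in PBS pH 7.4, 0.01% Tween-20. Compound added for 30 min at RT, then streptavidin donor/nickel chelate acceptor beads (10 ug/mL) for 30 min.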
JMJD2A Tudor inh: blocks the human JMJD2A Tudor domain | O75164 | AlphaScreen JMJD2A-Tudor / H3K4me3 peptide binding | Potency, µM (doses to about 114 µM), inactives show top-dose activity change, negative = inhibition, actives largely listed as inhibitors | 390,000 tested, 4.4% active | AID 504339; further: on the % scale 0 is the no-effect control and ±100 the full control effect; nearly all actives have a fitted effect of over 50% in size
L3MBTL1 inh: L3MBTL1 (human) inhibition. Potency, µM (titrated, usually from 57.1 µM), for inactives: top-dose activity, negative = inhibition, actives largely listed as inhibitors. Q9Y468. 230,000 tested, 0.66% active. AlphaScreen L3MBTL1–H3K9me1 peptide binding; further: on the % scale 0 is the no-effect control and ±100 the full control effect; nearly all actives have a fitted effect of over 60% in size
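AlphaScreen proximity signal between nickel-chelate acceptor and streptavidin donor beads (final 10 ug/mL) reports binding of 50 nM L3MBTL1 to 75 nM biotin-H3 K9me1 peptide; complex incubated with compounds 30 min at room temperature; cefsulodin titration as control.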
BAZ2B inh: BAZ2B (human) inhibition. Q9UIF8. AlphaScreen BAZ2B-H3K14Ac peptide displacement. Potency, µM (doses to about 114 µM), without a hit: at the highest dose activity change, negative = inhibition, usual class: inhibitors. 360,000 tested, 4.4% active; further: on the % scale 0 is the no-effect control and ±100 the full control effect; nearly all actives have a fitted effect of over 60% in size
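BAZ2B (50 nM) with biotin-H3(5-23)K14Ac peptide (50 nM) in PBS pH 7.4, 0.01% Tween-20, preformed 30 min, then compound 30 min at room temperature; top concentration 110uM. AlphaScreen streptavidin donor/nickel chelate acceptor beads (10 ug/mL final), 20 min dark, signal read.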
GLS inhibitor: blocks human kidney-isoform glutaminase activity; O94925; GLS enzymatic activity, qHTS titration; Potency, µM (top dose mostly 45.5 µM), without a hit: top-dose activity change, negative = inhibition, actives largely listed as inhibitors; 410,000 tested, 0.21% active; AID 624170; further: on the % scale 0 is the no-effect control and ±100 the full control effect
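Coupled fluorescence readout: glutamate oxidase/HRP/Amplex Red detect glutamate formed by hKGA from L-glutamine (1 mM solution added). Buffer 45 mM KH2PO4 pH 8.2, 0.02% Tween-20; reads at t0 and 30 min RT.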
G9a block: inhibitors of human histone lysine methyltransferase G9a; AID 504332; G9a H3K9 monomethylation, AlphaScreen, 2 h; 350,000 tested, 8.8% active; Potency, µM (top dose mostly 102 µM), without a hit: top-dose activity, negative = inhibition, usual class: inhibitors; Q96KQ7; further: on the % scale 0 is the no-effect control and ±100 the full control effect; nearly all actives have a fitted effect of over 75% in size
Target sequence (Q96KQ7 913-1193 limits assumed): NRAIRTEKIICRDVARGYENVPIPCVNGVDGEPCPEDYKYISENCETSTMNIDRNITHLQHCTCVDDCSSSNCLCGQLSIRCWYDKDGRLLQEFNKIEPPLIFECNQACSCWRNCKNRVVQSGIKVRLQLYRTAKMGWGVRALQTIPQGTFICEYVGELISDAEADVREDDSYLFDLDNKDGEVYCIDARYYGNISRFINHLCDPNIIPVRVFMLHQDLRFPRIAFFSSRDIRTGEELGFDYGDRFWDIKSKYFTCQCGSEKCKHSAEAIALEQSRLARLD
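G9a (20 nM) was preincubated 15 min with compound, then reacted 2 h at room temperature with 500 nM biotin-H3K9 peptide and 20 µM SAM. Monomethyl-H3K9 detected by AlphaScreen using anti-H3K9me1 antibody.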
Active calls of the source: *; ? = inconclusive; . = no result shown; ! = a repeat was not active; [ ] = another dose, or the depositor's remark. The list is not random: actives were taken first. Their share in the collection is about 10%. The call rests on the fitted dose curve; in most records, active means well fitted curve in the direction sought with a large enough effect; inconclusive means small, poorly fitted or top-dose-only effect, or another doubt; inactive means no such curve, though single readings can be large; an effect the other way counts as inactive or inconclusive. Potency means the concentration at half of the fitted maximal effect.

SMILES	HP1b binding inh	JMJD2A Tudor inh	L3MBTL1 inh	BAZ2B inh	GLS inhibitor	G9a block
Cc1cc(-c2ccc(S(=O)(=O)Nc3ccccc3F)s2)on1	62.7%	-11.0%	.	6.5%	12.9%	0.4%[59 µM]
C=CCc1ccc(OCCN2CCc3ccccc3C2)c(OC)c1	?	?	-4.7%	50.1µM*	1.6%	10µM*
COc1cc(C2SCC(=O)N2CCN2CCCCC2)ccc1O (stereo not given)	31.4%	-0.7%	-1.2%	-13.7%	28.5%	50.1µM*
COc1ccc(-c2cn(-c3ccc(C)cc3C)c(=O)[nH]2)cc1OC	33.2%	-9.0%	16.6%	-18.7%	-0.4%	11.2µM*
Oc1oc(-c2ccccc2)nc1C=Nc1ccccc1	6.9%	89.1µM*	-13.8%	-11.6%	14.0%	?
Cc1nc2n(n1)C(c1ccccc1)C1=C(CC(c3ccco3)CC1=O)N2 (stereo not given)	13.5%	-19.4%	-6.0%	17.5%	31.8%	44.7µM*
CCNc1ncc2nc(-c3ccc(F)cc3)c(=O)n(C)c2n1	.	.	.	.	.	-10.6%[0.501 µM]
CSc1ncccc1C(=O)N1CCN(S(=O)(=O)c2cc(C)ccc2C)CC1	33.7%	-4.7%	.	-15.4%	-17.5%	-8.6%
CCCCCCCCC(=O)N/N=C(\C)c1cccnc1	63.2%	89.1µM*	12.0%	-29.9%	9.6%	10µM*
Cc1ccccc1N1C(=O)c2sc3nc4c(c(=O)n3c2C1=O)CCC4	-49.1%	?	-8.1%	4.9%	2.9%	8.91µM*
Nc1c(C(=O)N/N=C/c2ccccc2Cl)oc2nc(-c3ccccc3)cc(-c3ccco3)c12	29.9%	-21.4%	-17.2%	-22.7%	4.8%	20µM*
Cc1ccc(C)c(Cn2c(=O)n(Cc3ccc4c(c3)OCO4)c(=O)c3oc4ccccc4c32)c1	37.2%	?	.	-9.6%	-20.3%	-1.8%[59 µM]
CS(=O)(=O)N1CCC2(CCCN(c3ncccn3)C2)CC1	.	.	.	.	.	3.1%[12.7 µM]
Fc1ccccc1C(c1nnnn1Cc1ccc2c(c1)OCO2)N1CCN(Cc2ccco2)CC1 (stereo not given)	2.2%	-33.6%	-11.5%	-3.9%	-3.8%	50.1µM*
Cc1cccc(-c2noc(-c3cccnc3NCc3ccco3)n2)c1	34.7%	-16.2%	.	-11.1%	-13.7%	-34.2%[59 µM]
COc1ccc(C2=NO[C@@H]3C(=O)N(c4cccc(C)c4C)C(=O)[C@H]23)cc1OC	19.9%	-19.9%	.	5.2%	-7.2%	23.4%[59 µM]
O=c1[nH]c2ccc(NS(=O)(=O)c3ccc(F)c(Cl)c3)cc2[nH]1	-3.4%	?	.	-3.4%	-12.1%	?
COc1cc2c(cc1OC)CN(CC(=O)Nc1ccccc1C(=O)NCc1ccccc1)CC2	8.2%	-30.1%	.	?	-0.8%	13.7%
O=C(Nc1ccccc1)c1nnsc1S(=O)c1ccc(Cl)cc1 (stereo not given)	-32.2%	?	-0.3%	-36.2%	?	?
O=C(O)c1cccc(CN2C(=O)SC(Nc3cccc4ccccc34)C2=O)c1 (stereo not given)	24.5%	-18.9%	-11.9%	?	?	50.1µM*
COc1cccc(N2CCN(CC(=O)NC(=O)NCc3ccco3)CC2)c1	21.9%	-25.0%	.	-38.8%	2.2%	-42.7%
Cc1ccc(C)c(/C(O)=C2/C(=O)C(=O)N(CCN3CCOCC3)C2c2ccc(C)o2)c1 (stereo not given)	34.8%	?	0.8%	-12.5%	-6.1%	14.1µM*
N#Cc1ccc(OCCN2CCc3ccccc3C2)cc1	?	25.1µM*	.	.	16.9%	.
O=C(Nc1nnc(C2=COCCO2)o1)c1ccc(S(=O)(=O)N2CCOCC2)cc1	22.8%	79.4µM*	.	.	0.0%	50.1µM*
COc1cccc2c1C(=O)c1c(O)c3c(c(O)c1C2=O)CC(O)(C(=O)CO)CC3OC1CC(N(C)C)C(O)C(C)O1 (stereo not given)	?	?	.	.	17.2%	.
SMILES	HP1b binding inh	JMJD2A Tudor inh	L3MBTL1 inh	BAZ2B inh	GLS inhibitor	G9a block
CCOC(=O)c1sc(NCCNc2nc(C)c(C(=O)OCC)s2)nc1C	7.7%	50.1µM*	5.1%	-12.3%	3.6%	50.1µM*
CC(C)(C)C1CCc2c(sc(NC(=O)c3cc(C4CC4)on3)c2C#N)C1 (stereo not given)	11.3%	-22.4%	2.5%	-2.9%	7.3%	79.4µM*
C/C(=N/NS(=O)(=O)c1ccc(C)cc1)c1c(O)c2ccccc2oc1=O	15.0%	-12.8%	.	-18.3%	0.0%	50.1µM*
CCOC(=O)Cn1nc(N2CCN(c3ccc(F)cc3)CC2)ccc1=O	38.8%	-7.0%	.	.	29.9%	10.6%[59 µM]
COc1ccc(C)cc1-n1nnc(C(=O)Nc2cccc(SC)c2)c1C	18.8%	-8.3%	.	-8.3%	6.4%	-31.5%[59 µM]
CCOC(=O)c1c(C)[nH]c(C)c1S(=O)(=O)NCC(=O)N1CCN(c2cccc(C)c2)C(C)C1 (stereo not given)	-16.1%	?	.	-16.5%	2.9%	-27.1%[59 µM]
O=C(C(=O)N1CCN(c2ccccc2Cl)CC1)c1c[nH]c2ccccc12	7.2%[57 µM]	?	.	50.1µM*	-4.2%	-5.5%
Cc1cc(Nc2cccc(C(F)(F)F)c2)nc2ccc(NC(=O)c3cccc(Cl)c3)cc12	11.8%	-20.8%	.	-2.9%	3.0%	2.7%[59 µM]
COc1ccc(-n2c(Cn3nc(C(F)(F)F)cc3C)n[nH]c2=S)cc1	26.8%	?	3.5%	0.4%	-4.9%	7.94µM*
CCc1ccc(C(c2c(C)nn(-c3ccccc3)c2N)c2c(C)nn(-c3ccccc3)c2N)cc1	-35.4%	56.2µM*	-11.1%	?	22.6%	?
Cn1c(SCCC#N)nnc1-c1ccc(F)cc1	.	.	9.6%	.	.	-0.8%
CC(=O)COC(=O)C1CCN(S(=O)(=O)c2cc([N+](=O)[O-])ccc2Cl)CC1	16.7%	56.2µM*	28.2µM*	50.1µM*	?	?
CC1CC1C(=O)OCC(=O)NCc1ccc(Cl)cc1 (stereo not given)	20.7%	15.5%	.	-5.6%	2.9%	7.7%[59 µM]
O=c1ncn(-c2ccccc2C(F)(F)F)c2ncccc12	35.0%	-6.1%	3.9%	9.2%	0.7%	1.2%[59 µM]
CCOC(=O)c1sc(N)nc1C(C)(C)C	0.2%	-6.2%[11.4 µM]	-0.6%	9.3%	-6.1%	15.8µM*
CCCn1c2ccccc2c2cnn(CC(=O)Nc3ccccc3OC)c(=O)c21	0.3%	-9.6%	.	3.9%	5.6%	8.3%[59 µM]
COc1ccc(NC(=O)CC2C(=O)N(c3ccc(C)cc3)C(=O)N2C2CCCC2)cc1 (stereo not given)	18.0%	-23.1%	.	-15.0%	-13.6%	-9.8%[59 µM]
COc1ccc(N2CCn3c2nc2c3c(=O)n(CCCc3ccccc3)c(=O)n2C)cc1	.	.	-4.7%	8.2%	.	-33.7%
CCC(C(=O)NCc1ccco1)n1nc(-c2ccc(OC)cc2)ccc1=O (stereo not given)	-31.5%	?	-26.6%	50.1µM*	-12.5%	?
C=CCNc1nc(N)c(C(=O)Nc2cc(C)on2)s1	-0.4%	?	0.7%	-35.6%	13.6%	?
COc1ccc(-c2nc(-c3cccc(C)c3)nc(Cl)c2C#N)cc1	.	.	10.7%	-35.4%	.	50.1µM*
Cc1nc2cccnc2n1C1CCN(S(=O)(=O)c2ccc(C(C)C)cc2)CC1	9.2%	-19.2%	.	?	-8.5%	-3.6%[59 µM]
COc1ccccc1NC(=O)c1cc2cc(Br)ccc2cc1O	4.1%	?	.	50.1µM*	-4.1%	?
